Compound activity from PubChem BioAssay.
E coli Lon inh: inhibitors of E. coli Lon protease, primary screen, biochemical, fluorescence polarization; P0A9M0; purified E. coli Lon protease; inhibition, % at 7.94 µM; actives 0.42% (n = 360,000); in the data active = inhibition above about 13%, passing the limit was not always enough;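 note: 0% = enzyme with probe and DMSO and 100% = no enzyme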
PAFAH1B3 inh: PAFAH1B3 enzyme inhibitors, primary screen, biochemical, fluorescence polarization, human; recombinant PAFAH1B3, FP-rhodamine probe; inhibition, % at 3.39 µM; actives 0.28% (n = 340,000); AID 492972, 2010;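 active = inhibition above the screen-wide average of all tested compounds plus 3 SD, cut at about 25% in these data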;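 note: 0% = enzyme with DMSO only and 100% = wells lacking PAFAH1B3 protein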
PAFAH1B2 inh: PAFAH1B2 enzyme inhibitors, primary screen, biochemical, fluorescence polarization, human; Platelet-activating factor acetylhydrolase IB subunit alpha2 (Homo sapiens), P68402; recombinant PAFAH1B2, FP-rhodamine activity probe; inhibition, % at 3.39 µM; actives 1.2% (n = 340,000);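 active = inhibition above the mean of all tested compounds plus 3 SD, cut at about 24% in these data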;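 note: 0% = enzyme with DMSO and 100% = wells lacking PAFAH1B2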
Target sequence (P68402 whole entry, looked up): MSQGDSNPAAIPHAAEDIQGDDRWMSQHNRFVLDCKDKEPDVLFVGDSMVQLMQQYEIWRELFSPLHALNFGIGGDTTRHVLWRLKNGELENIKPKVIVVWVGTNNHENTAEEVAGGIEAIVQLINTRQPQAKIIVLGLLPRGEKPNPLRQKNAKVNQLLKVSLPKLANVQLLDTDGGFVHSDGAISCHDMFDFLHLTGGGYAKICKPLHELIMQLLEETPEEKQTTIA
Rin1 Abl inh: inhibitors of Rin1-Abl protein binding, primary screen, biochemical, TR-FRET. actives 0.4% (n = 360,000). inhibition, % at 7.35 µM. AID 588664, 2011; in the data active = inhibition above about 5%, passing the limit was not always enough
pPAFAH FP inh: pPAFAH enzyme inhibitors, primary screen, biochemical, fluorescence polarization, human | recombinant pPAFAH, FP-rhodamine probe fluorescence polarization | actives 1.5% (n = 330,000) | inhibition, % at 3.39 µM;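 active = inhibition above the mean inhibition across the screen plus 3 SD, cut at about 25% in these data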;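 note: inhibitors block binding of the rhodamine activity-based probe so polarization drops; 0% = enzyme with DMSO and 100% = wells lacking pPAFAH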
Target sequence (Q13093 whole entry, looked up): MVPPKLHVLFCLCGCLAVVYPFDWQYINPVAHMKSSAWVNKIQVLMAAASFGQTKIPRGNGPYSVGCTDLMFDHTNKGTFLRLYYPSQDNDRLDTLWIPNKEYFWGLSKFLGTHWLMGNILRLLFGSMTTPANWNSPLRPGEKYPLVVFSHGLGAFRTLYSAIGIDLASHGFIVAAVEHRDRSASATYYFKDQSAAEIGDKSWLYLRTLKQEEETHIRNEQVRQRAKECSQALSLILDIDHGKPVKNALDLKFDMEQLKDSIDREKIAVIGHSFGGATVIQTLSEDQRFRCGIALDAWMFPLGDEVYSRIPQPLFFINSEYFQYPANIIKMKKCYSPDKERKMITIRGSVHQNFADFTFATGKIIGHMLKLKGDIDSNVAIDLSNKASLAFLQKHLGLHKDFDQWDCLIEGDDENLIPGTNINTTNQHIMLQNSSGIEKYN
PAFAH2 inh: PAFAH2 enzyme inhibitors, primary screen, biochemical, fluorescence polarization, human | recombinant PAFAH2, FP-rhodamine activity probe | inhibition, % at 3.39 µM | actives 0.99% (n = 340,000) | AID 492956, 2010;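 active = inhibition above the mean over all tested compounds plus 3 SD, cut at about 30% in these data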;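 note: inhibitors block probe labeling of enzyme so polarization drops; 0% = enzyme with DMSO and 100% = wells lacking PAFAH2 protein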
* marks the source's active call; other numbers are inactive results; · = no result shown. Rows were chosen to be rich in hits. Some 3.1% of all compounds tested hit in one or more screens of this group.

SMILES | E coli Lon inh | PAFAH1B3 inh | PAFAH1B2 inh | Rin1 Abl inh | pPAFAH FP inh | PAFAH2 inh
Cc1ccccc1C(=O)Nc1ccc(-c2nc3ccc(C(=O)c4ccccc4)cc3[nH]2)cc1 | 0.6 | -25.7 | -36.3 | 8.5* | -47.5 | -73.9
COc1cc([C@@H]2CC=C(C(=O)O)[C@H](c3ccccc3)N2S(=O)(=O)c2ccc(C)cc2)cc(OC)c1OC | 8.9 | 4.2 | 2.8 | 3.9 | 0.1 | 4.1
O=C(N/N=C/c1cc([N+](=O)[O-])cc([N+](=O)[O-])c1O)/C(=C\c1cccs1)NC(=O)c1ccccc1 | -6.5 | 12.1 | 9.5 | -1.3 | 30.8* | 14.1
CCOC(=O)C1=C(C)NC(C)=C(C(=O)OCC)C1C(=O)OCC(=O)NCCc1ccccc1 | 0.5 | 0.5 | 7.9 | -0.1 | 7.0 | 4.2
COC(=O)c1sc(-c2ccc(Cl)cc2)cc1NC(=O)COCC(=O)O | 0.7 | 2.8 | 42.5* | 0.4 | 14.6 | 0.6
NC(=O)C1CCCN(C(=O)c2ccc3oc(Cc4ccc(Cl)cc4)nc3c2)C1 (stereo unspecified) | -12.3 | 2.0 | 10.6 | 2.8 | -2.0 | 8.6
O=C1c2cccc3c([N+](=O)[O-])ccc(c23)C(=O)N1c1ccc(Cl)cn1 | 64.8* | 33.8* | 12.4 | -2.3 | 7.2 | 7.9
Cc1ccccc1Nc1cc2ccccc2c(=O)[nH]1 | -44.5 | 54.2* | 8.6 | 16.4* | 3.8 | 10.4
CC(=O)Nc1ccc(CN2C(=O)C(Cc3ccccc3)ON=C2c2ncccc2C)cc1 (stereo unspecified) | 4.6 | · | · | -0.8 | · | ·
CCCCc1ccc(-n2c(Cc3cccs3)n[nH]c2=S)cc1 | -3.1 | -4.5 | 4.2 | 1.1 | 20.4 | 3.3
CCn1c(CSc2nnc(-c3ccncc3)n2C)nc2cc(C(=O)O)ccc21 | 5.5 | 36.2* | 36.5* | 2.1 | 25.9* | 48.9*
CC1(C(=O)NS(=O)(=O)c2ccccc2C(F)(F)F)CCN1C(=O)CC1CCCC1 (stereo unspecified) | -4.6 | · | · | 0.4 | · | ·
CSc1ccc(OC2(C)CCN(Cc3ccc(C(C)C)cc3)C2)cc1 (stereo unspecified) | -17.0 | · | · | -1.4 | · | ·
Nc1cc(S(=O)(=O)Nc2ccc(Cl)cc2)ccc1N1CCOCC1 | -7.4 | -2.7 | 0.9 | -0.2 | 25.0* | 4.5
Cc1ccc(S(=O)(=O)N2[C@@H](c3cccc(Cl)c3)C(C(=O)O)=CC[C@H]2c2cccs2)cc1 | -13.7 | 7.0 | 26.7* | 3.3 | -4.0 | 7.3
CC1=NN(c2ccccc2)C(=O)/C1=C/N(C)C | -2.7 | -0.6 | 1.0 | -2.7 | 4.3 | -5.6
CN(C)c1cccc(C(=O)N2CCCC(CCC(=O)N3CCN(c4ccccn4)CC3)C2)c1 (stereo unspecified) | 0.3 | 1.1 | 0.0 | -4.8 | -0.4 | -2.1
O=C1/C(=C\c2ccco2)SC(=S)N1c1ccccc1 | -6.0 | 2.9 | 0.8 | 1.6 | 28.7* | 13.4
O=C(COC(=O)C1CCC1)NCc1ccccc1Cl | -11.7 | 9.0 | 1.6 | 0.4 | 0.9 | 17.4
COc1ccc(Cl)cc1NC(=O)CN(C1CCCCC1)S(C)(=O)=O | -2.4 | 0.9 | 1.7 | 0.2 | 7.4 | 0.7
CCN(c1ccccc1)S(=O)(=O)c1ccc(OC)c(NS(=O)(=O)c2cccs2)c1 | 2.0 | 0.4 | 29.9* | -0.6 | 10.2 | 3.9
O=c1[nH]nc(SCc2ccccc2)n1C1CC2C=CC1C2 (stereo unspecified) | 0.5 | 0.8 | 25.9* | -3.9 | 8.2 | -6.7
COC(CN(C)C(=O)C1CCC(CNS(=O)(=O)c2ccc(C)cc2)CC1)OC (stereo unspecified) | -9.2 | -0.7 | 5.8 | 0.3 | 24.6* | -1.2
Cc1c2ccccc2nc2ccccc12 | -8.6 | 3.1 | 4.8 | -4.3 | -0.1 | 3.4
COc1ccc(Oc2cnn(-c3ccccc3)c(=O)c2Br)cc1 | 4.7 | -4.4 | 1.0 | -1.9 | 2.2 | -4.0
SMILES | E coli Lon inh | PAFAH1B3 inh | PAFAH1B2 inh | Rin1 Abl inh | pPAFAH FP inh | PAFAH2 inh
CC1(C)Cc2c(cnn2-c2cccc(F)c2)C(NC(=O)Cn2cccn2)C1 (stereo unspecified) | -5.6 | 7.0 | 2.4 | -0.8 | · | -4.5
Cc1nn(C)cc1C(=O)Nc1ccc2c(c1)OCCO2 | -2.9 | -6.4 | 5.8 | -1.8 | -10.5 | -3.7
Oc1cccc(O)c1O | · | · | · | · | 95.6* | ·
O=S(=O)(Nc1ccc(F)cc1)c1ccc(NC(=S)Nc2ccccc2)cc1 | -3.2 | 1.5 | -2.2 | 0.8 | 25.0* | 2.4
COc1cc(C)c(/C=C/C(C)=C/C=C/C(C)=C/C(=O)O)c(C)c1C | -5.4 | 3.3 | 1.1 | -4.6 | 29.0* | 17.4
CCN1CCN(C(C(=O)NC2CCCCC2)c2ccnc3ccccc23)CC1 (stereo unspecified) | -7.7 | · | · | -0.6 | · | ·
CC(CSC(=O)c1ccccc1)C(=O)N1c2ccccc2CC1C(=O)O (stereo unspecified) | -0.4 | · | · | 5.0 | · | ·
O=C1c2ccccc2C(=O)C12OC2c1cccc2ccccc12 (stereo unspecified) | 0.8 | 64.9* | 15.8 | 13.3* | 4.7 | 18.6
CCCN(CCC)c1nc(Cl)nc(NCc2ccco2)n1 | 2.5 | 8.4 | -2.3 | -0.1 | 25.5* | -0.3
CC(=O)c1sc(C(C)(C)C)cc1NC(=O)CCC(=O)O | 1.9 | 2.0 | 6.0 | -7.8 | 1.0 | 2.2
CCOc1ccc([C@@H]2CC=C(C(=O)O)[C@H](c3cccc(Cl)c3)N2S(=O)(=O)c2ccc(C)cc2)cc1 | 3.0 | 2.5 | 19.1 | -1.0 | 5.8 | 3.2
COc1ccc([C@@H]2CC=C(C(=O)O)[C@H](c3cccc(Cl)c3)N2S(=O)(=O)c2ccc(C)cc2)cc1OC | -7.1 | -2.0 | 8.3 | 0.9 | 8.5 | 4.1
O=C(NCc1ccccn1)c1cc2ccccn2n1 | -4.4 | 2.4 | 0.5 | -0.8 | -3.7 | 0.4
CC1(OC(=O)c2ccco2)C(=O)C=C2C=C(c3ccc(C#N)cc3)OC=C2C1=O (stereo unspecified) | · | · | · | · | 52.5* | ·
Cc1ccc([C@H]2C(C(=O)O)=CC[C@@H](c3cccs3)N2S(=O)(=O)c2ccc(C)cc2)cc1 | 3.3 | 0.3 | 27.0* | -2.3 | -0.2 | 7.0
O=C(O)CN1C(=O)/C(=C\c2cccc(OCc3ccc(F)cc3)c2)SC1=S | -2.5 | 15.1 | 28.4* | 0.2 | · | 4.7
CCOC(=O)c1ccc2c(c1)C1C=CCC1C(C(=O)O)N2 (stereo unspecified) | · | · | · | · | 83.0* | ·
